Screens (PubChem)
Pf growth 96h = Primary qHTS for delayed death inhibitors of the malarial parasite plastid, 96 hour incubation | P. falciparum luciferase reporter growth, 96 h | Potency, µM (series often up to 28.7 µM), for inactives: top-dose activity change, negative = inhibition, usual class: inhibitors | 320,000 compounds, 6.9% hits; further: potency means the concentration at half of the fitted maximal effect; on the % scale 0 is the no-effect control and ±100 the full control effect
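Two-generation exposure (96 h) targets delayed-death phenotype. Reporter parasites carrying integrated firefly luciferase, in red cells at 2% hematocrit and 0.05% parasitemia final, kept at 37 C, 5% CO2; luminescence loss indicates inhibition.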
Pf growth 48h = Primary qHTS for delayed death inhibitors of the malarial parasite plastid, 48 hour incubation; P. falciparum luciferase growth in erythrocytes, 48 h; AID 504832, 2011; 310,000 compounds, 5.9% hits; Potency, µM (top dose mostly 28.7 µM), inactives show at the highest dose activity change, negative = inhibition, most hits filed as inhibitors; further: potency means the concentration at half of the fitted maximal effect; on the % scale 0 is the no-effect control and ±100 the full control effect
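Luciferase-expressing parasites in RBCs, 2% Hct / 0.1% parasitemia final; RPMI 1640 + 0.5% Albumax; 37 C, 5% CO2, one generation; luminescence read-out, lower signal = inhibition.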
HCMV antiviral = qHTS Assay for inhibitors of the human cytomegalovirus (HCMV). activity change, negative = inhibition, % at 57.5 µM. HFF cells, HCMV-luciferase reporter, 72 h; hits give low values. AID 1259415, 2018. 410,000 compounds, 4.5% hits; in the data active means activity change below about -60%; inconclusive means no clear call, values can overlap the other calls; inactive means above about -39%; further: on the % scale 0 is the no-effect control and ±100 the full control effect
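Compounds were evaluated in HFFs infected with an HCMV luciferase reporter virus (MOI 1 PFU/cell). Luciferase in lysates collected 72 h post infection served as the replication measure.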
Cycloheximide cs = Cycloheximide Counterscreen for Small Molecule Inhibitors of Shiga Toxin | cell reporter, cycloheximide protein synthesis inhibition counterscreen | max response, % | 300,000 compounds, 12% hits; in the data active means max response mostly above about 13%, no sharp cut-off; inactive means mostly below about 14%; further: read at 38.3 µM for the half of the compounds with a filed dose; 0% is about no effect
Shiga inhibitor = A qHTS for Small Molecule Inhibitors of Shiga Toxin; Vero cells, Shiga toxin protein synthesis inhibition reporter; inhibition, % at 38.7 µM; 290,000 compounds, 9.2% hits; in the data active means inhibition mostly above about 28%, no sharp cut-off; inactive means mostly below about 43%; further: 0% is about no effect
HCV inhibitor = qHTS Assay for Inhibitors of Hepatitis C Virus (HCV); Huh7.5.1 HCVcc-Cre infection, luciferase reporter, 44 h; Potency, µM (top dose mostly 41.8 µM), for the others: at the top dose activity change, negative = inhibition, most hits filed as inhibitors; 340,000 compounds, 3.4% hits; AID 651820, 2012; further: potency means the concentration at half of the fitted maximal effect; on the % scale 0 is the no-effect control and ±100 the full control effect
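Reporter virus HCVcc-Cre (~0.5 moi) infects cells exposed to compound; seeding density 1,000 cells/well with 4 h settling beforehand. Luminescence, 15 sec read, taken 44 h post-infection following a 15 min RT substrate incubation.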
The depositor's hits bear a star; i = inactive; ? = inconclusive; · = not tested or not shown. Rows were chosen to be rich in hits. Some 21% of all compounds tested hit in one or more screens of this group. Unless noted, the call rests on the fitted dose curve; in most records, active means well fitted inhibition curve with a large enough effect; inconclusive means small, poorly fitted or top-dose-only effect, or another doubt; inactive means no such curve, though single readings can be large or run the other way.

SMILES	Pf growth 96h	Pf growth 48h	HCMV antiviral	Cycloheximide cs	Shiga inhibitor	HCV inhibitor
CNS(=O)(=O)c1cccc(C(=O)OC2CCOC2=O)c1 (stereo not drawn)	33.9%	0.1%	-17.4	3.4	-6.1	10.0%
CCOc1ccc(NC(=O)COc2cccc3cccnc23)cc1S(=O)(=O)N1CCCC1	·	·	-11.3	·	·	·
CC(=O)Nc1ccc(S(=O)(=O)n2nc(C)cc2C)cc1	0.928µM*	-3.0%	15.4	-0.2	-13.2	9.7%
O=C(NCCCSc1ccccc1)c1cc(Cl)ccc1O	11.7µM*	?	-84.3*	-5.5	-21.3	?
Cc1nc(NC(=O)COC(=O)CCc2ccccc2)c(Cl)cc1Cl	·	·	-0.5	·	·	13.1%
CC(=O)Nc1ccc(S(=O)(=O)N2CCC3(CC2)OCCO3)cc1	9.28µM*	19.8%	-37.1	15.3	13.9	-1.6%
COc1cc(C)c(CN2CC=C(c3ccc(F)cc3)CC2)cc1C	11.7µM*	39.7%	-28.0	-2.1	·	-15.5%
COc1ccc(Nc2ncnc3sccc23)cc1	158.3%	163.7%	-34.6	30.5*	72.3*	-13.1%
CCOc1ccc(/C(O)=C2/C(=O)C(=O)N(c3ncccn3)C2c2ccccc2)cc1 (stereo not drawn)	-4.6%	22.3%	1.6	66.4*	57.8*	4.1%
Nc1nc(SCc2ccc(Br)cc2)c2ncn(C3OC(CO)C(O)C3O)c2n1 (stereo not drawn)	·	·	-61.1*	·	·	-13.0%
CCN(CC)CCCC(C)NC(=O)c1c(NC(=O)c2ccccc2)sc2c1CCCC2 (stereo not drawn)	-22.5%	?	-27.3	-5.7	-16.5	10µM*
CC(C)(C)C(=O)NCCn1ccc2ccccc21	-18.1%	?	9.7	0.9	21.1	6.5%
S=C(NCc1ccco1)N1CCN(c2ccc(Cl)cc2)CC1	?	-9.5%	?	6.5	18.2	-15.0%
O=C(c1cc2ccccc2oc1=O)N(Cc1cccs1)Cc1ccccc1Cl	-19.5%	?	-9.9	44.6*	60.4*	-10.9%
C/C(=N/Nc1ccc(C(=O)O)cc1)c1ccc(O)c(O)c1O	?	107.4%	-6.2	51.5*	83.7*	10.0%
COc1ccc(-n2nnc(-c3nc(-c4ccc5c(c4)OCO5)no3)c2C)cc1Cl	·	·	-19.5	·	·	·
CCN(CC)P(=O)(Nc1cccc(C(F)(F)F)c1)c1ccc(N(C)C)cc1NC(=O)c1ccco1 (stereo not drawn)	1.85µM*	2.08µM*	?	4.4	11.9	?
COC(=O)c1ccccc1NC(=O)c1cc(=O)c2ccc(C)c(C)c2o1	·	·	3.5	·	·	·
Cc1cc(C)c2c(c1)CC(C)(C)CC2=O	·	·	40.8	·	·	11.2%
Nc1ccccc1SCC(=O)Nc1nc(-c2ccccc2)cs1	?	16.4%	-8.6	20.1*	61.8	-23.3%
CCOC(=O)C1(Cc2ccc(OC)cc2)CCN(C(=O)c2ccoc2C)CC1	49.8%	?	-27.7	11.2*	20.6	-2.3%
CCc1cc(C(=O)NC(C)c2ccccc2)no1 (stereo not drawn)	·	·	4.3	·	·	·
CC1(C)C2C(Cl)(Cl)C2(C)c2ccccc2N1C=O (stereo not drawn)	14.5%	2.9%	-4.1	0.4	6.2	19.1%
O=C(O)/C=C/c1cn(-c2ccccc2)nc1-c1ccc2c(c1)OCCO2	?	-12.1%	-13.7	-2.1	20.6	3.5%
COCCCNCCCCOc1ccc(Br)cc1Cl	?	?	?	-5.0	-6.8	10µM*
CC(C)(C)OC(=O)N1CCC(c2c(C(=O)NCCN3CCOCC3)cnn2-c2cccc(F)c2)CC1	·	·	15.8	·	·	·
CCCCCN(C(=O)COC(=O)c1ccc(C)cc1)c1c(N)n(CCCC)c(=O)[nH]c1=O	?	?	0.4	·	·	?
CCN(CC(=O)Nc1c(F)cccc1F)C(=O)CCCc1cccs1	-28.9%	?	-31.5	·	·	3.4%
